The full ranking holds about 8,300 sequences; the median of “log2 fold change of degron read counts, EGFP-low vs EGFP+ sorted cells (limma voom), compound-induced degradation” is about -1.1, and the highest 2% start at about 3.2. The entries come from a sample that favours the highest values as a whole.
T1: CRBN, Q96SW2
T1 chain: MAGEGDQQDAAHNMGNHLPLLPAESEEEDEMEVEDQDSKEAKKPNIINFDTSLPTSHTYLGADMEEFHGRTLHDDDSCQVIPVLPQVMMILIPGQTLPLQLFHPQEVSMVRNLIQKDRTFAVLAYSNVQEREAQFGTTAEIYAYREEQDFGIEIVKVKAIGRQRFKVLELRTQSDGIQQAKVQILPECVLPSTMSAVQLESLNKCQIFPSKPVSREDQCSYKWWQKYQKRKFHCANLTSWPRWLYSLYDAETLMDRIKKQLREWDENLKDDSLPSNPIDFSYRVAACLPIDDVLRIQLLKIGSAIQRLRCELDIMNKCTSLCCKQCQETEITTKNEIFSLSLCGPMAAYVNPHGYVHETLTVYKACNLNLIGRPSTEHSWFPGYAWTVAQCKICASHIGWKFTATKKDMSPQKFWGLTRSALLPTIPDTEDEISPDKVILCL


Target: T1, CRBN, Q96SW2
Test: log2 fold change of degron read counts, EGFP-low vs EGFP+ sorted cells (limma voom), compound-induced degradation; higher = more compound-induced degradation of the degron-EGFP fusion; degrons are variants of IKZF1/3 zinc finger 2; compound dose not given here
Conditions: Jurkat, 18 h
[1] = compound: compound 19 (5-tert-butyl-thalidomide)
[2] = compound: compound 22 (5-morpholino-thalidomide)
[3] = compound: compound 33 (diphenyl IMiD analogue)
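Note: pooled lentiviral library of zinc finger degron-EGFP fusions in mCherry-positive Jurkat cells, FACS-sorted after compound exposure, with degron abundance counted by next-generation sequencing.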

Row | Sequence | log2 fold change of degron read counts [1] | log2 fold change of degron read counts [2] | log2 fold change of degron read counts [3] | log2 fold change of degron read counts (compound: thalidomide)
1 | FACNQCGAFFTQKGNLLRHIKL [46F_47A_49N_50Q_52G_53A_54F_55F_67L_, Q9UKT9] | -1.64 | -2.14 | -1.53 | -2.28
2 | FRCEICGRGFTQKGNLLRHIKL [46F_47R_49E_50I_52G_53R_54G_55F_67L_, Q9UKT9] | -2 | -1.92 | -0.0801 | -0.562
3 | FTCEVCGASFTQKGNLLRHIKL [46F_47T_49E_50V_52G_53A_54S_55F_67L_, Q9UKT9] | 2.27 | 2.96 | 2.53 | 3.12
4 | FGCEVCGASFTQKGNLLRHIKL [46F_47G_49E_50V_52G_53A_54S_55F_67L_, Q9UKT9] | 3.37 | 2.27 | 1.58 | 0.816
5 | FKCEVCGASFTQKGNLLRHIKL [46F_47K_49E_50V_52G_53A_54S_55F_67L_, Q9UKT9] | 1.43 | -1.05 | -2 | 0.154
6 | FECEVCGASFTQKGNLLRHIKL [46F_47E_49E_50V_52G_53A_54S_55F_67L_, Q9UKT9] | 2.09 | -1.03 | 1.48 | 2.32
7 | FSCEVCGASFTQKGNLLRHIKL [46F_47S_49E_50V_52G_53A_54S_55F_67L_, Q9UKT9] | 3.58 | 2.8 | 2.27 | 1.63
8 | FWCNVCGASFTQKGNLLRHIKL [46F_47W_49N_50V_52G_53A_54S_55F_67L_, Q9UKT9] | 1.46 | 3.01 | 1.08 | -0.303
9 | FDCEVCGASFTQKGNLLRHIKL [46F_47D_49E_50V_52G_53A_54S_55F_67L_, Q9UKT9] | 2.81 | 0.541 | 0.131 | 0.979
10 | FCCEVCGASFTQKGNLLRHIKL [46F_47C_49E_50V_52G_53A_54S_55F_67L_, Q9UKT9] | 3.45 | 2.85 | 2.25 | 2.34
11 | FWCEVCGASFTQKGNLLRHIKL [46F_47W_49E_50V_52G_53A_54S_55F_67L_, Q9UKT9] | 3.77 | 3.54 | 2.67 | 1.37
12 | FQCEQCGAAFTQKGNLLRHIKL [46F_47Q_49E_50Q_52G_53A_54A_55F_67L_, Q9UKT9] | -0.398 | 0.724 | 0.313 | 3.01
13 | LTCNQCGFPCTQKGNLLRHIKL [46L_47T_49N_50Q_52G_53F_54P_55C_67L_, Q9UKT9] | -2.43 | -2.96 | -2.54 | -1.71
14 | FTCEVCGAFFTQKGNLLRHIKL [46F_47T_49E_50V_52G_53A_54F_55F_67L_, Q9UKT9] | -0.934 | -0.537 | 0.743 | 0.936
15 | FSCDQCGAMFTQKGNLLRHIKL [46F_47S_49D_50Q_52G_53A_54M_55F_67L_, Q9UKT9] | -1.8 | -2.9 | -1.87 | -2.82
16 | FSCPQCGAAFTQKGNLLRHIKL [46F_47S_49P_50Q_52G_53A_54A_55F_67L_, Q9UKT9] | 0.138 | -0.952 | 1.89 | -0.879
17 | FWCPICGHMFTQKGNLLRHIKL [46F_47W_49P_50I_52G_53H_54M_55F_67L_, Q9UKT9] | -0.107 | -0.117 | 0.131 | -0.274
18 | LHCPICGFMCTQKGNLLRHIKL [46L_47H_49P_50I_52G_53F_54M_55C_67L_, Q9UKT9] | 2.17 | 2.35 | 2.28 | 1.44
19 | FVCEQCGATFTQKGNLLRHIKL [46F_47V_49E_50Q_52G_53A_54T_55F_67L_, Q9UKT9] | -2.6 | -1.48 | 0.0752 | -0.452
20 | FLCNQCGADFTQKGNLLRHIKL [46F_47L_49N_50Q_52G_53A_54D_55F_67L_, Q9UKT9] | -2.76 | -3.21 | -2.79 | -2.29
21 | FYCEICGHEFTQKGNLLRHIKL [46F_47Y_49E_50I_52G_53H_54E_55F_67L_, Q9UKT9] | -2.18 | -2.9 | -1.81 | -2.55
22 | FYCPQCGAFFTQKGNLLRHIKL [46F_47Y_49P_50Q_52G_53A_54F_55F_67L_, Q9UKT9] | 0.239 | 0.269 | 0.837 | -1.07
23 | FFCEVCGASFTQKGNLLRHIKL [46F_47F_49E_50V_52G_53A_54S_55F_67L_, Q9UKT9] | 3.45 | 3.66 | 2.48 | 1.61
24 | FLCEVCGASFTQKGNLLRHIKL [46F_47L_49E_50V_52G_53A_54S_55F_67L_, Q9UKT9] | 1.64 | -0.285 | 1.43 | 1.45
25 | FNCEVCGASFTQKGNLLRHIKL [46F_47N_49E_50V_52G_53A_54S_55F_67L_, Q9UKT9] | 3.22 | 1.38 | 0.489 | 0.435
26 | FICNICGAGFTQKGNLLRHIKL [46F_47I_49N_50I_52G_53A_54G_55F_67L_, Q9UKT9] | -0.991 | 1.17 | 1.13 | 1.71
27 | FTCEICGRFFTQKGNLLRHIKL [46F_47T_49E_50I_52G_53R_54F_55F_67L_, Q9UKT9] | -1.56 | -2.16 | -1.26 | -1.11
28 | FSCPICGHHFTQKGNLLRHIKL [46F_47S_49P_50I_52G_53H_54H_55F_67L_, Q9UKT9] | -1.98 | -2.66 | -2 | -1.93

Source: the supplement of paper PMC12645437, “Orthogonal IMiD-Degron Pairs Induce Selective Protein Degradation in Cells” (ACS Chemical Biology, 2025)
